Laboratory results: PubChem BioAssay AID2158 (National Center for Advancing Translational Sciences (NCATS), 2009)
Several values for one entry are separate records, joined by “and”; a condition that tells them apart may be missing. Identical values can stand only once. Results filed as inconclusive are left out. Activity calls are given as the source filed them. The call rests on the fitted dose curve; in most records, active means well fitted inhibition curve with a large enough effect; inconclusive means small, poorly fitted or top-dose-only effect; inactive means no such curve, though single readings can be large or run the other way.

Target: Cruzipain (Trypanosoma cruzi) (UniProt P25779)
Sequence (P25779 123-467 limits assumed): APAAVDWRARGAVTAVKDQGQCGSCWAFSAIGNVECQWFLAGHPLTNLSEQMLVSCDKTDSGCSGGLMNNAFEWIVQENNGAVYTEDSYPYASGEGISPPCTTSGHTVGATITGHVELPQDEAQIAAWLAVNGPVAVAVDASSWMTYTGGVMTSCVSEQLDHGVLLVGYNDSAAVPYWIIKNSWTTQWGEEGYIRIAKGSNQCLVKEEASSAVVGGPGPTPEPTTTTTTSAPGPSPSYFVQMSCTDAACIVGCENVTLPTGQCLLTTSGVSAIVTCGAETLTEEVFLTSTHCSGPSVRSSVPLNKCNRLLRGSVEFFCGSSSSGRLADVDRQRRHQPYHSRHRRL
Experiment: Confirmation qHTS Assay for Inhibitors of Cruzain; further: nearly all actives have a fitted effect of over 40% in size;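 on activity change, negative = inhibition: plate controls were uninhibited enzyme control for no effect and buffer wells lacking enzyme for full effect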
Details: purified cruzain, Z-FR-AMC fluorescence, 0.01% Triton
In short: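 Purified cruzain, 1.5 nM, pre-incubated 15 min at room temperature with compound in 100 mM sodium acetate pH 5.5, 5 mM DTT, 0.01% Triton X-100. Then 2 uM Z-FR-AMC added; AMC fluorescence (ex 360/em 450 nm) increase over 60 s gave reaction progress.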
Potency means the concentration at half of the fitted maximal effect.

Row | Compound | Potency | activity change, negative = inhibition
1 | COc1ccc(C(=O)NCC(=O)OCC(=O)c2ccc3ccccc3c2)cc1 | 15800 nM (active) | –
2 | CC(C)(C)OC(=O)CC(=O)NNC(=O)c1nc2ccccc2[nH]1 | – | 3.76% (inactive)
3 | Cc1cccc(C)c1OCCn1c(CCNC(=O)C2CCCCC2)nc2ccccc21 | 1120 nM (active) | –
4 | CC(C)(C)C(=O)O/N=C1/C(=O)N(c2ccccc2)c2ccccc21 | – | -24.3% (inactive)
5 | CCC(C)[C@@H](NC(=O)OC(C)(C)C)c1nnc(S(=O)(=O)Cc2cccc(C)c2)o1 (stereo not given in full) | 14100 nM (active) | –
6 | O=C(Cn1c2ccccc2c(=O)c2ccccc21)Nc1cccc(F)c1 | – | -8.37% (inactive)
7 | O=c1c2ccccc2sc2nc(C3CCCCC3)n(Cc3ccco3)c(=O)c12 | 25100 nM (active) | –
8 | CN(C)CCCNS(=O)(=O)c1ccc(N2CCC(c3ccc(Cl)cc3)=N2)cc1 | – | -28.4% (inactive)
9 | O=C(NCCc1nc2ccccc2n1CCCOc1ccc(Cl)cc1)C1CCCCC1 | 891 nM (active) | –
10 | N#Cc1nc(Nc2cc(Cl)cc(Cl)c2)nc(NC2CCCC2)n1 | 398 nM (active) | –
11 | O=C(CNC(=O)C1CCCCC1)OC(C(=O)c1ccccc1)c1ccccc1 (stereo not given) | 1260 nM (active) | –
12 | O=C(NCc1nnc(-c2nc3ccccc3[nH]2)o1)C1CCCCC1 | – | -3.39% (inactive)
13 | CCOc1ccc(-c2nn3c(-c4cc(-c5ccccc5)n[nH]4)nnc3s2)cc1 | – | -7.68% (inactive) and -5.69% (inactive)
14 | CCn1nc(-c2ccccc2C)nc2c(=O)n(C)c(=O)nc1-2 | 631 nM (active) | –
15 | Cc1ccc(OCCCCn2c(CCNC(=O)C3CCCCC3)nc3ccccc32)cc1 | 1120 nM (active) | –
